Assay outcomes: PubChem, Sanford-Burnham Center for Chemical Genomics
An excerpt weighted towards active compounds, which were near 4% of everything screened.
Peg3 promoter – Peg3 promoter-driven luciferase inhibitors, primary screen, cell-based, HeLa, luciferase luminescence. HeLa PEG-Prom luciferase reporter, overnight. inhibition, % at 20 µM. 360,000 tested, 1.7% active. AID 588405, 2011;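 active = inhibition of at least 50% at 20 µM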
CF NFkB block – inhibitors of PAF-induced NF-kB signaling, primary screen, cell-based, GFP fluorescence, uHTS; KKLEB NF-kB-GFP reporter, GFP fluorescence overnight; inhibition, % at 5 µM; 360,000 tested, 0.86% active; AID 588850, 2011;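 active = at least 50% inhibition at 5 µM, scaled per plate between neutral and stimulator controls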;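 also: PAF is a Pseudomonas aeruginosa culture filtrate used as stimulus; plate controls were PAF-stimulated DMSO wells for no effect and unstimulated DMSO wells for full effect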
TWEAK-Fn14 inh – inhibitors of TWEAK-Fn14 signaling, primary screen, luciferase reporter cells, uHTS; TWEAK-stimulated Fn14 reporter cells, luciferase luminescence, 8 h; inhibition, % at 10 µM; 360,000 tested, 2% active; in the data active = inhibition above about 50%
KKLEB tox – cytotoxicity in KKLEB CF airway cells, primary screen, cytotoxicity control for CF NF-kB inhibitor project, cell-based, uHTS, fluorescence assay plates; KKLEB CF airway cells viability, ATPlite luminescence, overnight; active compounds read low; cells stimulated with P. aeruginosa culture filtrate; activity change (cytotoxicity), % at 5 µM; 360,000 tested, 0.36% active; AID 602141, 2011;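 active = corrected activity change at or below -50% at 5 µM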
HIF-2a block – HIF-2a reporter inhibitors, primary screen, luminescence, 786-0 RCC cells; 786-0 RCC cells HIF-2a reporter, luciferase luminescence, overnight; 360,000 tested, 0.72% active; inhibition, % at 18.8 µM; AID 624352, 2012;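 active = inhibition of the luminescence signal of 40% or more relative to plate controls, in a single-dose primary screen at 18.75 µM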
TROY NFkB inh – inhibitors of TROY-driven NF-kB signaling, primary screen, Q293 LMP1-TROYcd cells, NF-kB luciferase, uHTS; Q293 LMP1-TROYcd NF-kB luciferase reporter, 4 h; inhibition, % at 10 µM; 360,000 tested, 0.98% active;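 active = compounds whose plate-normalised and pattern-corrected inhibition of the luciferase reporter signal at the single screening dose is 50% or more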
Mdm2-MdmX confirm – retested Mdm2-MdmX interaction blockers, confirmation, cell-based, luminescence, single concentration, set 2 | shares compounds with HIF-2a block | SaOS-2 split-luciferase Mdm2/MdmX complementation | inhibition, % at 8 µM | 740 tested, 99% active | AID 504601, 2011;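 active = mean inhibition of the luminescence signal across two replicates at or above 26 percent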
Target sequence (O15151 whole entry, looked up): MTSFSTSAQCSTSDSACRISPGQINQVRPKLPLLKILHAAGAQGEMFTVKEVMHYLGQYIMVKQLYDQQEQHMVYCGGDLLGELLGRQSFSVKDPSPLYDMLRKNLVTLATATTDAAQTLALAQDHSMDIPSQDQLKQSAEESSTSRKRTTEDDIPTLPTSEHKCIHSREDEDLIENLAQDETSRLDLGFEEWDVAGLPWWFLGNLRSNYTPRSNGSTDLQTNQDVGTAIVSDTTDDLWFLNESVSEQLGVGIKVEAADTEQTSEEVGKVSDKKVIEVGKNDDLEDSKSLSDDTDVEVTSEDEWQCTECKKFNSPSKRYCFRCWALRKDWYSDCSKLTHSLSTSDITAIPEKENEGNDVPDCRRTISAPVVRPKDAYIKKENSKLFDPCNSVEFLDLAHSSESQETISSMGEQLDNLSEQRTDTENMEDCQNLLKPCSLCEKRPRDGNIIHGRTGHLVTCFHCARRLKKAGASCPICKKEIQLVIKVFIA
Target sequence (Q00987 whole entry, looked up): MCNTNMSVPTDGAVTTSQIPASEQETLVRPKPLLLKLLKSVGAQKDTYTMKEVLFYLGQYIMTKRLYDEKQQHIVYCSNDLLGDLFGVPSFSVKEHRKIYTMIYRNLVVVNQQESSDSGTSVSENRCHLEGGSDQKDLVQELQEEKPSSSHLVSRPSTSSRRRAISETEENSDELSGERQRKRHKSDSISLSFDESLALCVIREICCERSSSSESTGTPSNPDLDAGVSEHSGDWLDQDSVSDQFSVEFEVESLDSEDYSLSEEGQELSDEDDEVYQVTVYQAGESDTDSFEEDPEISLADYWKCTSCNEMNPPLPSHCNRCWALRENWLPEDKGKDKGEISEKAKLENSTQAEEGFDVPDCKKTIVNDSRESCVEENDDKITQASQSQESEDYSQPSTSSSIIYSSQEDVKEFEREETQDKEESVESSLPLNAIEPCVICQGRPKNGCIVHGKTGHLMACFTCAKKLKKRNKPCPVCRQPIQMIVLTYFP
HIF-2a conf – HIF-2a reporter inhibitor retest, confirmation, luminescence, 786-0 RCC cells. shares compounds with HIF-2a block. inhibition, % at 18.8 µM. AID 651580, 2012. HIF-2a luciferase reporter luminescence, overnight. 1,800 tested, 56% active;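 active = mean inhibition across four replicates of at least 40 percent at the single tested concentration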
HIF-1a counter – HIF-1a luciferase reporter signal reduction – MiaPaCa-2 cells, single concentration, counter-screen for HIF-2a inhibitor project, confirmation; shares compounds with HIF-2a block; MiaPaCa-2 HIF-1a luciferase reporter, desferoxamine, overnight; inhibition, % at 18.8 µM; 1,800 tested, 72% active;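 active = mean inhibition of the reporter signal across four replicates at the single tested dose of 50% or more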
Starred values were filed as active, the others as inactive.

Results for CCc1cc(SC#N)cc(C)c1N ?
Peg3 promoter: 13; CF NFkB block: -29; TWEAK-Fn14 inh: 35; KKLEB tox: -7; HIF-2a block: 63*; TROY NFkB inh: 57*; HIF-2a conf: -14; HIF-1a counter: -26

Results for COc1ccc(-c2ccc(C(=O)Nc3cccc(C(C)=O)c3)c3occc23)c(C)c1 ?
Peg3 promoter: -86; CF NFkB block: -19; TWEAK-Fn14 inh: 48; KKLEB tox: 0; HIF-2a block: -168; TROY NFkB inh: 17

Results for Cc1ccccc1-c1cc(C(=O)NCC2CC2)nn1CC1CC(c2cccc([N+](=O)[O-])c2)=NO1 (centres undefined) ?
Peg3 promoter: 17; CF NFkB block: 23; TWEAK-Fn14 inh: -15; KKLEB tox: -24; HIF-2a block: 15; TROY NFkB inh: -4

Results for COc1ccc(NC(=O)CSc2nnnn2C2CC2)cc1S(=O)(=O)N1CCOCC1 ?
Peg3 promoter: 9; CF NFkB block: 2; TWEAK-Fn14 inh: -16; KKLEB tox: -8; HIF-2a block: -2; TROY NFkB inh: -11

What do the screens show for `Cc1oc(-c2cccc(Cl)c2)nc1CN1CCC(C(=O)NCCCN2CC(C)CC(C)C2)CC1` (centres undefined)?
Peg3 promoter: 92*; CF NFkB block: -6; TWEAK-Fn14 inh: -51; KKLEB tox: -3; HIF-2a block: 1; TROY NFkB inh: -20; Mdm2-MdmX confirm: 103*

How did NS(=O)(=O)c1ccc(CNC(=O)c2ccc(S(=O)(=O)NCc3ccco3)cc2)cc1 do in these assays?
Peg3 promoter: 4; CF NFkB block: 7; TWEAK-Fn14 inh: 2; KKLEB tox: -4; HIF-2a block: 13; TROY NFkB inh: -7

How did COCCCNC(=O)c1c(N)n(/N=C/c2cccs2)c2nc3ccccc3nc12 do in these assays?
Peg3 promoter: 8; CF NFkB block: -24; TWEAK-Fn14 inh: 28; KKLEB tox: 0; HIF-2a block: -5; TROY NFkB inh: -1

Results for COc1cccc(-c2nn(Cc3ccccc3)cc2CO)c1 ?
Peg3 promoter: -120; CF NFkB block: 2; TWEAK-Fn14 inh: 21; KKLEB tox: 6; HIF-2a block: -103; TROY NFkB inh: -19

Results for O=C(Cn1ncc(Cl)c(Cl)c1=O)N1CCN(S(=O)(=O)c2ccc3ccccc3c2)CC1 ?
Peg3 promoter: 106*; CF NFkB block: 82*; TWEAK-Fn14 inh: 97*; KKLEB tox: -68*; HIF-2a block: 95*; TROY NFkB inh: 67*; Mdm2-MdmX confirm: 102*; HIF-2a conf: 96*; HIF-1a counter: 105*

How did CN(CCC#N)C(=O)CSc1nnc(-c2c[nH]c3ccccc23)o1 do in these assays?
Peg3 promoter: -45; CF NFkB block: -8; TWEAK-Fn14 inh: 3; KKLEB tox: 17; HIF-2a block: -56; TROY NFkB inh: -39

What do the screens show for `C#CC1(O)CCC2C3CCC4=Cc5oncc5CC4(C)C3CCC21C` (centres undefined)?
Peg3 promoter: 34; CF NFkB block: 19; TWEAK-Fn14 inh: -33; KKLEB tox: -5; HIF-2a block: 14; TROY NFkB inh: 31

What do the screens show for `COc1cccc(OC)c1C(=O)Nc1ccccc1C(=O)N1CCCC1`?
Peg3 promoter: -7; CF NFkB block: 12; TWEAK-Fn14 inh: 6; KKLEB tox: -17; HIF-2a block: 6; TROY NFkB inh: 9

What do the screens show for `COc1ccc(N(C(=O)CCl)C(C(=O)NCCc2ccccc2)c2cccs2)cc1Cl` (centres undefined)?
Peg3 promoter: 102*; CF NFkB block: 89*; TWEAK-Fn14 inh: 52*; KKLEB tox: -104*; HIF-2a block: 95*; TROY NFkB inh: -15; HIF-2a conf: 99*; HIF-1a counter: 103*

What do the screens show for `Cc1ccc(C(=O)C(C(=O)/C=C/c2ccccc2)=C2SCCCS2)cc1`?
Peg3 promoter: 109*; CF NFkB block: -3; TWEAK-Fn14 inh: 46; KKLEB tox: -7; HIF-2a block: 93*; TROY NFkB inh: -2; Mdm2-MdmX confirm: 103*; HIF-2a conf: 86*; HIF-1a counter: 103*

How did CC(C)CC(N)c1csc(NC(=O)c2cc(C(C)(C)C)nn2Cc2ccccc2)n1 (centres undefined) do in these assays?
Peg3 promoter: 111*; CF NFkB block: 1; TWEAK-Fn14 inh: -75; KKLEB tox: -21; HIF-2a block: 92*; TROY NFkB inh: -6; HIF-2a conf: 8; HIF-1a counter: 107*

How did Cc1ccc(-c2nc(NC(=O)c3nn(C)cc3[N+](=O)[O-])sc2C)cc1C do in these assays?
Peg3 promoter: 109*; CF NFkB block: 23; TWEAK-Fn14 inh: 28; KKLEB tox: -38; HIF-2a block: 66*; TROY NFkB inh: 19; Mdm2-MdmX confirm: 100*; HIF-2a conf: 1; HIF-1a counter: 105*

Results for CN(C)CCN1CCN(C(c2ccnc3ccccc23)c2nnnn2-c2ccc3c(c2)OCCO3)CC1 (centres undefined) ?
TWEAK-Fn14 inh: 31; HIF-2a block: 2; TROY NFkB inh: 1

Results for CC1CC(C)(C)Nc2ccc(OC(=O)c3ccco3)cc21 (centres undefined) ?
Peg3 promoter: -16; CF NFkB block: 12; TWEAK-Fn14 inh: 89*; KKLEB tox: 5; HIF-2a block: 45*; TROY NFkB inh: 49; HIF-2a conf: 62*; HIF-1a counter: 71*

Results for O=C(CSc1nnnn1-c1ccccc1)Nc1ccccc1 ?
Peg3 promoter: -1; CF NFkB block: -4; TWEAK-Fn14 inh: -22; KKLEB tox: 2; HIF-2a block: -8; TROY NFkB inh: 5

How did N#CC1=C(N)N2C(=C(C#N)C1c1ccc(Br)cc1)Nc1ccccc12 (centres undefined) do in these assays?
Mdm2-MdmX confirm: 101*
